# Test results taken from PubChem BioAssay AID431 (Sanford-Burnham Center for Chemical Genomics, 2006).
# The campaign covered roughly 63,000 compounds. About 1,100 (1.7%) were called active. The sample holds actives, similar compounds and a random draw of the others, so the mix is not that of the screen.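 Rule for the calls: active = compounds whose percent cytotoxicity in the single-dose primary screen, scaled between solvent and toxic-drug controls, exceeds 50; inactive = the rest.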 Results with a measured potency or affinity are listed apart.
# Experiment: cytotoxicity in KRAS-transformed pancreatic duct cells, primary screen, cell-based, fluorescence, HTS (AID 431);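 note: 0% = DMSO solvent wells and 100% = doxorubicin-treated wells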
# Conditions: HPDE-C7K KRASV12 cells, Alamar Blue viability, 48 h; at 10 µM; hits give high values
row,SMILES,cytotoxicity
1,COc1ccccc1-c1nnn(CC#N)n1,6.1% (inactive)
2,COc1ccc2nc(-c3ccccc3)[nH]c2c1,-5.2% (inactive)
3,CN(C)CCCNC(=O)CCC1CCCCC1,1.5% (inactive)
4,CC(C)CCN1C(=O)c2ccc(C(=O)NCC3CCCO3)cc2C1=O (stereo not given),-6.8% (inactive)
5,Cc1nnc2n1N=CC=C(c1ccccc1)S2,62% (active)
6,Cn1nnnc1SCc1nc2ccccc2[nH]1,3.7% (inactive)
7,COC(=O)Cc1csc(N)n1,-19.5% (inactive)
8,Cc1cc(-n2c(=O)c(C#N)cc3c(=O)n4ccccc4nc32)no1,-4.7% (inactive)
9,CC(C)(C)OC(=O)N1CCC[C@@H]1C(=O)N1CCC(C(=O)O)CC1,8.3% (inactive)
10,Cc1nc(Nc2ccccc2)[nH]c(=O)c1CCC(C)C,-10.7% (inactive)
11,N#CC1=C(N)n2c(s/c(=C\c3ccco3)c2=O)=C(C#N)C1c1ccco1 (stereo not given),5.8% (inactive)
12,CCOC(=O)C(CCC#N)(CCC#N)C(=O)OCC,-1.4% (inactive)
13,COc1ccc(CCn2c(N)c(C(=O)NCc3ccco3)c3nc4ccccc4nc32)cc1OC,57.5% (active)
14,Cc1cnc(NC(=O)COc2ccccc2)s1,1.6% (inactive)
15,Cn1c(N2CCCC2)nc2c1c(=O)n(Cc1ccc(Cl)cc1)c(=O)n2C,26.3% (inactive)
16,CCN=C1SC(C(N)=O)CC(=O)N1CC (stereo not given),0.6% (inactive)
17,COc1cccc(C(=O)Nc2ccc(C)cc2)c1,4.1% (inactive)
18,COCCn1c(SC(C)C(=O)Nc2ccc3c(c2)OCCO3)nc2ccccc2c1=O (stereo not given),-20.1% (inactive)
19,COC(=O)Cn1c(CN2CCN(c3ccc(F)cc3)CC2)nc2c1c(=O)n(C)c(=O)n2C,0.6% (inactive)
20,CC1(C)NC(=O)N(CC(O)COc2ccccc2C(=O)N2CCCCC2)C1=O (stereo not given),-30.9% (inactive)
21,CCOC(=O)c1c(N)n[nH]c1-c1ccc(OC)cc1,6.6% (inactive)
22,CCSc1nnc(NC(=O)C(C)(C(F)(F)F)C(F)(F)F)s1,-1.2% (inactive)

row,SMILES,cytotoxicity
1,Cc1sc2ncnc(NCc3ccco3)c2c1C,0.5% (inactive)
2,COc1ccc2nc(NC(=O)C3CCN(S(=O)(=O)c4cnc[nH]4)CC3)sc2c1,14.5% (inactive)
3,c1ccc(Cn2nnnc2C(c2cccs2)N2CCOCC2)cc1 (stereo not given),-11.8% (inactive)
4,O=C(CN1C(=O)CCSc2ccccc21)Nc1ccccc1,-22.3% (inactive)
5,Cc1ccc(CNC(=O)CCCn2c(=O)[nH]c3ccccc3c2=O)cc1,-8.5% (inactive)
6,Cc1cc(C(=O)OCC(=O)N2CC(C)CC(C)C2)c(C)o1 (stereo not given),-1% (inactive)
7,COc1ccc(OC)c(NC(=O)c2cc(-c3ccc(C)cc3O)n[nH]2)c1,-0.5% (inactive)
8,COCCSc1ccccc1C(=O)Nc1cc(C)on1,85.8% (active)
9,COc1ccccc1N1CCN(C(=O)CCCCn2c(=O)[nH]c3ccsc3c2=O)CC1,1.8% (inactive)
10,COc1cc(OC)cc(C(=O)Nc2ccc(-c3nc4ccccc4o3)cc2)c1,73.9% (active)
11,CCOc1ccc(N2CC(=O)SC2=S)cc1,-11.8% (inactive)
12,Cc1ccc(-n2c3c(cc(C(=O)Nc4cccc(C)n4)c2=O)C(=O)CCC3)cc1,-27.1% (inactive)
13,CCN(CC)c1ccc(NC(=O)c2ccc(NC(=O)C3CCCO3)cc2)c(C)c1 (stereo not given),-1.3% (inactive)
14,Cc1cc(C(=O)CSc2nc3ccccc3n2CCC#N)c(C)n1Cc1cccs1,-13.5% (inactive)
15,Cn1c(-c2ccc3c(c2)OCO3)cnc1NCc1ccccc1,-4.5% (inactive)
16,CCOC(=O)c1sc(NC(=O)CSc2ncn(-c3ccccc3)n2)nc1C,76.1% (active)
17,CC(=O)O[C@]1(C(C)=O)CC[C@H]2[C@@H]3C=C(C)C4=CC(=O)CC[C@]4(C)[C@H]3CC[C@@]21C,-15.6% (inactive)
18,CO[C@H]1C[C@@H]2CC[C@@H](C)[C@@](O)(O2)C(=O)C(=O)N2CCCC[C@H]2C(=O)O[C@H]([C@H](C)C[C@@H]2CC[C@@H](O)[C@H](OC)C2)CC(=O)[C@H](C)C=C(C)[C@@H](O)[C@@H](OC)C(=O)[C@H](C)C[C@H](C)C=CC=CC=C1C,91% (active)
19,COc1ccc(C(=O)CSc2nnc(-c3ccccc3)o2)cc1,-6.4% (inactive)
20,CCCC(C(=O)NC1CCCC1)N(C(=O)Cn1nnc(-c2ccc(C)o2)n1)C1CCCC1 (stereo not given),-0.4% (inactive)
21,CCOC(=O)C1=C(C)NC(=O)NC1c1cn(-c2ccccc2)nc1-c1cccs1 (stereo not given),23.8% (inactive)
22,COc1ccc(/C=N/n2cc(-c3ccccc3)nc2N)cc1,70.8% (active)

row,SMILES,cytotoxicity
1,Cc1cc(C)c(S(N)(=O)=O)c(C)c1-n1cnnn1,-18.5% (inactive)
2,Cn1c(=O)c2c(nc(Br)n2Cc2c(F)cccc2Cl)n(C)c1=O,-11.4% (inactive)
3,CC1CCCCN1S(=O)(=O)c1ccc(NC(=O)c2cccs2)cc1 (stereo not given),57.2% (active)
4,CN(C)c1oc(-c2ccc(OCc3ccccc3)cc2)nc1C#N,-8.5% (inactive)
5,Cn1nc(CC(=O)Nc2cccc3ncccc23)c2ccccc2c1=O,-4.3% (inactive)
6,Cn1cc(/C=N/n2cnc3scc(-c4ccccc4)c3c2=O)c2ccccc21,48.5% (inactive)
7,CCCOC(=O)Nc1nc2ccccc2o1,-0.4% (inactive)
8,COc1ccccc1-n1cnc2cc(NCc3ccco3)ccc21,66.4% (active)
9,CN1Cc2cc(C(=O)c3cc(Cl)cc(CSc4ncccn4)c3O)cnc2NC1=O,66.2% (active)
10,COc1ccc(-c2nnc(COc3ccc4ccccc4c3)o2)cc1OC,-1.8% (inactive)
11,Cc1cc(C)n2nc(-c3cccnc3)nc2n1,2.1% (inactive)
12,N#CC1=C(N)NC(SCC(=O)Nc2ccccc2)=C(C#N)C12CCCC2,0.4% (inactive)
13,Cc1nc2ccccc2c(=O)n1/N=C/c1cccnc1,20.1% (inactive)
14,C=C(C)Cn1c(Sc2nc3ccccc3[nH]2)nc2c1c(=O)[nH]c(=O)n2C,21.2% (inactive)
15,COc1ccc(NS(=O)(=O)c2ccc(Oc3ncccn3)cc2)cc1,18.2% (inactive)
16,CCOc1cc(S(=O)(=O)NCCN2CCOCC2)c(C)cc1C,-17.8% (inactive)
17,CCOC(=O)Cc1csc(NC(=O)CSc2nnc(-c3ccc(C)cc3)o2)n1,-11.9% (inactive)
18,c1coc(-c2nc(-c3ccco3)c(-c3ccco3)nc2-c2ccco2)c1,-1.8% (inactive)
19,Cc1c(S(=O)(=O)N2CCN(c3cccc(C(F)(F)F)c3)CC2)c(=O)n(C)c(=O)n1C,5.8% (inactive)
20,Cc1ccc(NC(=O)CSCc2c(C)noc2C)cc1C,-2.9% (inactive)
21,O=C(c1ccc(CN2CCc3ccccc3C2)cc1)N1CCCCC1,-21.9% (inactive)
